In experiment [1] the test system is Human papillomavirus type 1a protein E7 (residues 44-93). Kind of experiment: small molecules binding HPV E7 44-93 – biochemical, small-molecule microarray, residues 44-93, 635 nm fluorescence, primary screen (AID 1108).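 Also: E7 fragment applied at 1 µg/mL in TBST for 1 h at 4 C; score combines spot fluorescence with its signal to noise ratio.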 To be noted: fluorescence 635 nm, higher = more signal.
Experiment [2] in a line: hepatitis C replication reporter changes, two-sided – Huh7 cells, luciferase reporter, HCV replication inhibitor project, primary screen (AID 1109).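 Also: huh7 hepatoma cells harbouring a luciferase neomycin HCV replicon reporter; luciferase luminescence as measure of HCV replicon replication; test concentration not given here.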 The note with it: Huh7 HCV replicon luciferase reporter, 48 h; higher = more signal. On the technique in general: Reporter assays use an easily measured gene product as a stand-in for the process of interest.
Experiment [3] concerns the target Left-right determination factor 2 (Homo sapiens) (UniProt O00292). Kind of experiment: small molecules binding LEFTY2 protein – biochemical, small-molecule microarray, 635 nm fluorescence scan, primary screen (AID 1110). The note with it: higher = more signal.
For experiment [4], the target named is Calmodulin-1 (Homo sapiens) (UniProt P0DP23). Kind of experiment: small molecules binding calmodulin-1 with EGTA – biochemical, small-molecule microarray, Cy5-labelled CALM1, profiling panel (AID 1111).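 Also: labelled calmodulin applied in Tris saline Tween buffer holding calcium plus EGTA and DTT.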 To be noted: Cy5-CALM1 binding fluorescence, higher = more signal.
Experiment [5] has the same target. Kind of experiment: small molecules binding Ca-loaded calmodulin-1 – biochemical, small-molecule microarray, Cy5-labelled CALM1, plus calcium, artefact control for SMM control-protein annotation, profiling panel (AID 1112).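 Also: score merges spot fluorescence with signal to noise from triplicate slides.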 To be noted: Cy5-CALM1 binding fluorescence, higher = more signal.
A short description of experiment [6]: probe aWnt5a binding to arrayed compounds – biochemical, biotinylated probe, 635/667 nm fluorescence, primary screen (AID 1113).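 Also: score merges 667 nm fluorescence intensity with signal-to-noise per printed feature.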 To be noted: small-molecule microarray, higher = more signal.
Experiment [7] can be described thus: probe aShh binding to arrayed compounds – biochemical, biotinylated probe, 635/667 nm fluorescence, primary screen (AID 1114).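 Also: probe is biotin-labelled aShh protein from a stem cell growth factor screen; measures binding of labelled protein to compounds printed on the slide; score merges feature fluorescence at 667 nm with signal-to-noise.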 To be noted: small-molecule microarray, higher = more signal.
The nature of experiment [8]: probe aNog binding to arrayed compounds – biochemical, biotinylated probe, 635/667 nm fluorescence, primary screen (AID 1115).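 Also: probe is biotinylated aNog protein used at 0.15 µg/mL for 1 h at 4 C; z-score combines 667 nm fluorescence of each spot with its signal to noise.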 To be noted: small-molecule microarray, higher = more signal.
Experiment [9] addresses Torsin-1A-interacting protein 1 (Homo sapiens) (UniProt Q5JTV8). Description: compound microarray binding of lysate hLAP1 – cell lysate, small-molecule microarray, COS7 lysate, 635/667 nm fluorescence, primary screen (AID 1116). The note with it: 635 nm fluorescence, higher = more signal.
Experiment [10] has as its target Alpha-bungarotoxin (Bungarus multicinctus) (UniProt P60615). Description: compounds binding labelled alpha-BTX control protein – biochemical, small-molecule microarray, Alexa647 label, 635/667 nm fluorescence, artefact control for SMM control protein annotation, profiling panel (AID 1117). To be noted: alpha-BTX-A647 binding fluorescence, higher = more signal.

Alpha-bungarotoxin (Bungarus multicinctus), sequence (P60615 whole entry, looked up): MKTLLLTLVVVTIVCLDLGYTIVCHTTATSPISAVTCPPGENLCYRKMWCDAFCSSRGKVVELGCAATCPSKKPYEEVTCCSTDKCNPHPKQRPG
Torsin-1A-interacting protein 1 (Homo sapiens), sequence (Q5JTV8 whole entry, looked up): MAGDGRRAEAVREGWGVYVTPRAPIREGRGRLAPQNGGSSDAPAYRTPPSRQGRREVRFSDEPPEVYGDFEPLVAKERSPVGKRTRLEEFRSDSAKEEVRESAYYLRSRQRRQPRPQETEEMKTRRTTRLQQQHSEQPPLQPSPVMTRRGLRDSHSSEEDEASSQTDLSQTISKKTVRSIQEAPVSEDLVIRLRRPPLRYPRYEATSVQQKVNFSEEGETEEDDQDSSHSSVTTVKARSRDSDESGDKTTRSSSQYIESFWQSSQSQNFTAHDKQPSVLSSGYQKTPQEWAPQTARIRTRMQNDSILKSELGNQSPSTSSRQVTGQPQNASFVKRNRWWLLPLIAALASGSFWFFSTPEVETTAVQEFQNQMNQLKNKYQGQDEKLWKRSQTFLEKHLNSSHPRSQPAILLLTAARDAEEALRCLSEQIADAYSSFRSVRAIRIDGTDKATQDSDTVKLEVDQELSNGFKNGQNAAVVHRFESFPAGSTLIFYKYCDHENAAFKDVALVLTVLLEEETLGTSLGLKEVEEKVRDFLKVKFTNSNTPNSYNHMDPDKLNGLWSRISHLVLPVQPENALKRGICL
Left-right determination factor 2 (Homo sapiens), sequence (O00292 whole entry, looked up): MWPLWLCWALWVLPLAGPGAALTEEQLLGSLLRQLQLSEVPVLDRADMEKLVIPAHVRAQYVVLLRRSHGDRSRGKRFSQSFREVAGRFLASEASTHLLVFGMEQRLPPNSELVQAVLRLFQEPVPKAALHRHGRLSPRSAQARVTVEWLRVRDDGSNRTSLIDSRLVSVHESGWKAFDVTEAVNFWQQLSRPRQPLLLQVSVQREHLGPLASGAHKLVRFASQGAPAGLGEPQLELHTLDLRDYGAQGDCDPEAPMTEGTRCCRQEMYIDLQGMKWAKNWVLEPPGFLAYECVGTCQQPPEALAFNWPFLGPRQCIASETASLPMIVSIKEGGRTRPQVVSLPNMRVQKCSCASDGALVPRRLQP

For `CC(=O)n1cc(C(O)C2C=CC3C(=O)N(c4ccccc4)C(=O)C3N2Nc2ccccc2F)c2ccccc21` (stereo not given), the composite z-score is 1.13 in experiment [1]; -0.747 in experiment [3]; 1.64 in experiment [4]; -0.494 in [5]; -0.0566 in experiment [6]; 0.0723 in experiment [7]. The values for the composite z-score in experiment [8], in experiment [9] and in experiment [10] were -0.305, 0.488 and 0.403, respectively. Besides, the z-score in experiment [2] is -0.159.

Regarding `CN1C(=O)[C@]2(CCS(=O)(=O)c3ccccc3)N=C(c3ccc(OCCCO)cc3)O[C@@H]2c2ccccc21`, the composite z-score in [1] was 1.5; in experiment [3], -0.249; in [4], 1.11; in experiment [5], -0.545; in experiment [6], -0.0704; in experiment [7], -0.0119. In addition, the composite z-score in experiment [8] was -0.122; in experiment [9] it was 0.0996; in experiment [10] it was 0.836. The compound further came in with a z-score in experiment [2] of -2.63.

`COCCOC(=O)N1C(=O)[C@@]2(c3cc(C#Cc4ccc(OC)cc4)ccc31)[C@H](C(=O)Nc1nc3ccccc3s1)[C@H]1C(=O)O[C@H](c3ccccc3)[C@H](c3ccccc3)N1[C@@H]2c1ccccc1OCCO`: the composite z-score in [1] was 0.773; in experiment [3], 0.615; in experiment [4], 1.5; in experiment [5], 0.747; in [6], -0.299; in [7], -0.138. For the same compound, the composite z-score in [8] was -0.7; in experiment [9], 0.188; in [10] it was 0.968. The same compound registered a z-score in experiment [2] of -1.43.

On to `CN(C)CCCC[C@@H]1NC(=O)[C@@H]2C[C@H](C(=O)NCc3ccc(F)cc3)[C@H](c3ccc(O)cc3)N2C1=O`, for which the composite z-score in [1] is 0.16; in [3] it was -0.275; in experiment [4], -0.638; in experiment [5], 0.235; in experiment [6], -0.204; in experiment [7] it was -0.138. Moreover, the results for the composite z-score in [8], in experiment [9] and in experiment [10] were -0.0503, 0.385 and -0.407, respectively. The z-score in [2] was -0.0619.

For `COCCOC(=O)N1C(=O)[C@@]2(c3cc(C#CCC(C(=O)OC)C(=O)OC)ccc31)[C@H](C(N)=O)[C@H]1C(=O)O[C@H](c3ccccc3)[C@H](c3ccccc3)N1[C@@H]2c1ccc(OCCO)cc1`, the composite z-score in [1] was 1.43; in experiment [3] it was 0.705; in [4], 1.27; in experiment [5], -0.27; in [6], -0.0161; in experiment [7], 0.184. In addition, the results for the composite z-score in experiment [8], in [9] and in experiment [10] were 0.177, 0.775 and 1.44, respectively. The z-score in [2] is -1.88.

Regarding `CC(C)CNC(=O)[C@@H]1c2ccccc2C(=O)N(C(C)C)[C@H]1c1ccc(CO)cc1`, the composite z-score in experiment [1] is -0.043; in [3], -0.269; in experiment [4] it was -0.451; in [5], 0.0584; in [6], -0.24; in [7], -0.2. Besides, the values for the composite z-score in experiment [8], in experiment [9] and in [10] were 0.49, 1.58 and -0.75, respectively. For the same compound, the z-score in experiment [2] was -0.972.

Consider `COCC(=C=CC[C@@H](O)c1ccc(OCCO)cc1)C[C@@H](O)COCc1ccccc1`, for which the composite z-score in experiment [1] was determined as 1.39; in [3], 1; in experiment [4], 0.0268; in experiment [5], 0.473; in experiment [6], 0.0559; in experiment [7], 0.0611. Moreover, the composite z-score in [8] worked out at 0.629; in experiment [9], 0.319; in experiment [10], 0.0353. In [2], this compound registered a z-score of -1.08.

As for `CN(C)CCCCNC(=O)[C@H]1C[C@H]2C(=O)N[C@@H](Cc3ccccc3)C(=O)N2[C@H]1c1cccc(OCCO)c1`, the composite z-score in [1] was -1.49; in experiment [3] it was 0.0071; in experiment [4] it was -0.545; in [5], 0.0005; in experiment [6], -0.217; in experiment [7], 0.251. Moreover, the composite z-score is -0.338 in experiment [8], 0.0886 in experiment [9] and 0.336 in experiment [10]. Moreover, the z-score in [2] was -0.251.

With `Cc1ccc(F)cc1S(=O)(=O)N[C@@H]1CCN(Cc2ccc3c(c2)OCO3)C1`, the composite z-score was -0.28 in experiment [1]; 0.198 in experiment [3]; -0.786 in [4]; -0.997 in [5]; -0.176 in [6]; -0.0626 in experiment [7]. For the same compound, the composite z-score is -0.12 in experiment [8], 0.636 in experiment [9] and 0.445 in experiment [10]. This compound also came in with a z-score in experiment [2] of -1.98.

As to `CCCCCCc1nc(-c2ccc(OC)nc2)cc2c1[Si](C(C)C)(C(C)C)OC2`, the composite z-score in experiment [1] was -0.611; in experiment [3], -0.147; in [4], -0.464; in [5] it was 0.0559; in experiment [6], -0.0643; in experiment [7] it was -0.262. For the same compound, the composite z-score in experiment [8] was -0.0965; in [9] it was -0.346; in experiment [10], 0.502. In [2], this compound returned a z-score of 1.09.

In the case of `COc1ccc(NN2C(C(O)c3ccc(OC)cc3)C=CC3C(=O)N(C4CCCCC4)C(=O)C32)cc1` (stereo not given), the composite z-score is 1.2 in [1]; 0.318 in experiment [3]; 0.566 in experiment [4]; -0.366 in experiment [5]; 0.0357 in experiment [6]; 0.191 in [7]. Besides, the composite z-score in experiment [8] was determined as 0.571; in experiment [9] it was 0.53; in [10], 1.08. The compound also displayed a z-score in experiment [2] of -1.02.

In the case of `C=CCOC(=O)[C@H]1[C@@H]2C(=O)O[C@@H](c3ccccc3)[C@@H](c3ccccc3)N2[C@@H](c2ccc(OCCOC(=O)[C@@H]3C[C@@H]4C(=O)N[C@@H](CC(C)C)C(=O)N4[C@@H]3c3ccc(O)cc3)cc2)[C@]12C(=O)Nc1ccc(I)cc12`, the composite z-score in experiment [1] was 1.37; in experiment [3], 0.835; in [4], 1.81; in experiment [5], 0.303; in experiment [6], 0.0095; in experiment [7] it was -0.0553. For the same compound, the composite z-score in [8] was 0.287; in experiment [9], 1.47; in experiment [10] it was 0.912. Besides, the z-score in [2] is -1.16.

Turning to `COc1ccc([Si](C)(C)[C@H]2[C@H](CCn3cc([C@H](O)c4ccccc4)nn3)O[C@@]3(C(=O)N(C)c4c(Br)cc(C)cc43)[C@@H]2C)cc1`, the composite z-score in [1] was -0.0087; in experiment [3], 0.285; in [4] it was 0.0287; in experiment [5], -0.0094; in [6], -0.124; in experiment [7] it was 0.0796. Moreover, the composite z-score in [8] is -0.411; in experiment [9], 0.088; in experiment [10], 0.14. The z-score in experiment [2] was -4.19.

As for `CCOC(=O)C1=C[C@@H](C(C)(C)C)N(S(=O)(=O)c2ccc(C)cc2)[C@H]1c1ccccc1Cl`, the composite z-score in experiment [1] is 0.694; in [3] it was 0.633; in experiment [4] it was 1.95; in experiment [5], 0.84; in experiment [6], 0.1; in [7], -0.177. In addition, the composite z-score in experiment [8] is 0.527; in [9], 1.13; in [10], 1.73. In experiment [2], this compound came in with a z-score of -1.8.

As to `COc1ccc(CC[C@H](O)c2cccc(OCC(=O)OC(C)(C)C)c2)cc1`, the composite z-score in experiment [1] is 1.38; in experiment [3], 0.461; in experiment [4], 0.829; in [5], -0.271; in experiment [6], 0.0181; in experiment [7], 0.167. Besides, the composite z-score in experiment [8] is -0.216; in experiment [9], 1.27; in experiment [10], 0.737. Moreover, in experiment [2], the z-score is -1.12.

Turning to `CCCCNC(=O)c1ccc(C#C[Si](C)(C)C)c(OC(C)=O)c1`, the composite z-score in experiment [1] is 0.315; in experiment [3], 0.431; in [4], -0.262; in experiment [5], -0.834; in [6], -0.191; in experiment [7] it was 0.0952. Further, the composite z-score was -0.185 in [8], 0.37 in experiment [9] and 0.25 in [10]. The compound further gave a z-score in experiment [2] of 0.93.

The values are drawn from PubChem BioAssay.
